Test results: PubChem BioAssay (Tox21)
Several values for one entry are separate records, joined by “and”; a condition that tells them apart may be missing. Equal values may be shown once. Inconclusive results are not listed. Some compounds were tested as several samples or in several runs, with calls that do not always agree. Activity calls are given as the source filed them. Unless noted, calls follow the shape of the dose curve; as a rule, active = well fitted curve in the direction sought with a large enough effect in the repeat runs; inconclusive = weak or mixed curves; inactive = no such curve, though single readings can be large; an effect the other way counts as inactive or inconclusive. Residues, ends and D or L forms follow the SMILES beside them.

Columns and labels:
[1] = qHTS assay to identify small molecule agonists of the estrogen receptor alpha (ER-alpha) signaling pathway in the presence of an antagonist - cell viability counter screen (AID 1259386);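 also: cells exposed to compounds for 22 h at 37 °C before the viability read; nearly all actives have a fitted effect of over 30% in size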; also: potency is read from the fitted curve at half-maximal effect
How it was run: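 VM7Luc4E2, stripped-serum pre-culture 5 d; 24hr plating; +ICI-182,780 10.0nM final; cpds 15 conc, 22hr, 37C/5% CO2; CellTiter-Fluor added at 21hr, fluorescence 1hr later.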

[2] = molecular target: Progesterone receptor (Homo sapiens) (UniProt P06401); assay: qHTS assay to identify small molecule agonists of the progesterone receptor (PR) signaling pathway (AID 1346784; calls by dose curve; also: nearly all actives have a fitted effect of over 30% in size)
How it was run: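 Beta-lactamase reporter read-out: after 16 hr compound treatment at 37C and a further 2 hr at room temperature with LiveBLAzer B/G FRET substrate, fluorescence was measured in PR-UAS-bla HEK 293T cells grown in 2% charcoal-stripped serum.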

[3] = molecular target: Progesterone receptor (Homo sapiens) (UniProt P06401); assay: qHTS assay to identify small molecule antagonists of the progesterone receptor (PR) signaling pathway (AID 1346795; active = well fitted inhibition curve with a large enough effect in the signal ratio in the repeat runs, not every such curve was filed as active; the % refers to the signal ratio)
How it was run: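 Read-out is fluorescence from the LiveBLAzer B/G FRET substrate, cleaved by a UAS-controlled beta-lactamase in PR-UAS-bla HEK293T cells after 16 hr exposure to compound plus 1 nM promegestone (final), followed by 2 hr at room temperature.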

[4] = qHTS assay to identify small molecule antagonists of the progesterone receptor (PR) signaling pathway - cell viability counter screen (AID 1346798);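 also: HEK293T PR-UAS-bla cells stimulated with the agonist R5020; series mostly up to about 92 µM; nearly all actives have a fitted effect of over 50% in size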
How it was run: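 HEK293T PR-UAS-bla, 2% charcoal-stripped FBS; 4 hr pre-plate; cpd + R5020, 16 h 37C; LiveBLAzer read first; then CellTiter-Glo 30 min RT, luminescence.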

[5] = qHTS assay to identify small molecule agonists of the progesterone receptor (PR) signaling pathway - cell viability counter screen (AID 1346799; calls by dose curve; also: nearly all actives have a fitted effect of over 45% in size)
How it was run: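 Luminescence from CellTiter-Glo, added after the beta-lactamase FRET read in the same wells, gave cytotoxicity in PR-UAS-bla HEK293T cells treated with compounds for 16 hr at 37C.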

[6] = qHTS assay to identify small molecule antagonists of the TGF-beta/Smad signaling pathway - cell viability counter screen (AID 1346824); also: nearly all actives have a fitted effect of over 50% in size
How it was run: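 Cytotoxicity counter-screen run in the same wells as the beta-lactamase Smad reporter read: CellTiter-Glo luminescence after 30 min at room temperature. HEK 293T SBE-bla cells had 5 hr compound exposure at 37 C with TGF-beta1 (0.25 ng/mL stock).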

[7] = qHTS assay to identify small molecule agonists of the TGF-beta/Smad signaling pathway - cell viability counter screen (AID 1346829); also: top concentration of the series differs between compounds; nearly all actives have a fitted effect of over 45% in size
How it was run: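 HEK 293T SBE-bla line, 5 hr compound exposure at 37 C, multiplexed CellTiter-Glo viability read by luminescence.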

[8] = qHTS assay to identify small molecule agonists of the TGF-beta/Smad signaling pathway (AID 1346859; active = well fitted activation curve with a large enough effect in the signal ratio in the repeat runs, not every such curve was filed as active; the % refers to the signal ratio; also: series mostly up to about 77 µM)
How it was run: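 SBE-bla HEK 293T, 4,000 cells/well, plated o/n; cpd in DMSO, 5 hr, 37 C/5% CO2; B/G FRET substrate 2 hr RT; ex 405, em 460/530 nm.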

[9] = molecular target: Thyrotropin-releasing hormone receptor (Homo sapiens) (UniProt P34981); assay: qHTS assay to identify small molecule antagonists of the thyrotropin-releasing hormone receptor (TRHR) signaling pathway (AID 1346877; active = well fitted inhibition curve with a large enough effect in the repeat runs, not every such curve was filed as active; also: series mostly up to about 51 µM)
How it was run: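 Intracellular calcium fluorescence, read kinetically every second over 3 min, reports TRH-evoked signalling in HEK293 cells carrying TRHR. Test compounds were added 5 min ahead of a 1 nM TRH challenge.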

[10] = molecular target: Thyrotropin-releasing hormone receptor (Homo sapiens) (UniProt P34981); assay: qHTS assay to identify small molecule agonists of the thyrotropin-releasing hormone receptor (TRHR) signaling pathway (AID 1346891; calls by dose curve; also: series mostly up to about 58 µM)
How it was run: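 Intracellular calcium rise, read as fluorescence every second for 3 min, served as the agonist signal in dye-loaded HEK293 cells expressing TRHR; each compound ran at 15 concentrations in triplicate.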

[11] = Human pregnane X receptor (PXR) small molecule agonists, qHTS cell viability counter screen (AID 1346977); also: nearly all actives have a fitted effect of over 50% in size; also: potency is read from the fitted curve at half-maximal effect
How it was run: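 PXR-Luc HepG2, 2,000 cells/well, 5% charcoal-stripped FBS; 5hr settle; cpd 24hr, 37C/5% CO2; CellTiter-Fluor at 23hr, read 1hr later (fluorescence).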

[12] = Caspase-3/7 induction in HepG2 cells by small molecules, qHTS assay (AID 1346978); also: nearly all actives have a fitted effect of over 15% in size; also: potency is read from the fitted curve at half-maximal effect
How it was run: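 Caspase-3/7 induction was measured by Caspase-Glo 3/7 luminescence (30 min, room temperature) after a 17 hr compound exposure of wild-type HepG2 cells seeded at 2,000 per well and pre-incubated 5 hr.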

[13] = Caspase-3/7 induction in CHO-K1 cells by small molecules, qHTS cell viability counter screen (AID 1346979); also: nearly all actives have a fitted effect of over 35% in size; also: potency is read from the fitted curve at half-maximal effect
How it was run: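 Cells (CHO-K1, wild type) are plated at 1,500 per well and incubated 5hr. Test compounds in DMSO are then pinned in, followed by 16hr at 37C and 5% CO2. Viability is read by CellTiter-Fluor fluorescence after 1hr.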

[14] = Caspase-3/7 induction in CHO-K1 cells by small molecules, qHTS assay (AID 1346980); also: nearly all actives have a fitted effect of over 15% in size
How it was run: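 Luminescent Caspase-Glo 3/7 read (30min, room temperature) quantified apoptosis induction. Cells were wild-type CHO-K1, treated with compound for 17hr at 37 C and 5% CO2.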

[15] = Caspase-3/7 induction in HepG2 cells by small molecules, qHTS cell viability counter screen (AID 1346981); also: nearly all actives have a fitted effect of over 30% in size; also: potency is read from the fitted curve at half-maximal effect
How it was run: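 HepG2, WT, 2,000 cells/well; 5 hr pre-incubation 37 C/5% CO2; compound pin-transferred from DMSO; 16 hr exposure; CellTiter-Fluor, 1 hr; fluorescence read.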

[16] = molecular target: Nuclear receptor subfamily 1 group I member 2 (Homo sapiens) (UniProt O75469); assay: Human pregnane X receptor (PXR) small molecule agonists, qHTS assay (AID 1346982); also: nearly all actives have a fitted effect of over 35% in size; also: potency is read from the fitted curve at half-maximal effect
How it was run: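 Luciferase signal from ONE-Glo (30 min, room temperature) measured activation of hPXR-driven CYP3A4 reporter expression in PXR-Luc HepG2 cells treated with compounds for 24 hr at 37 C.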

[17] = molecular target: Nuclear receptor subfamily 1 group I member 2 (Homo sapiens) (UniProt O75469); assay: Human pregnane X receptor (PXR) activation by small molecules, qHTS assay (AID 1346985); also: nearly all actives have a fitted effect of over 40% in size; also: potency is read from the fitted curve at half-maximal effect
How it was run: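 DPX-2 cells (HepG2 co-transfected with a PXR response element and a CYP3A4-promoter luciferase construct) were seeded at 2,000 per well, rested 5 hr at 37C, then exposed to DMSO-dissolved compounds for 24 hr. Activation was read as luciferase luminescence.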

[18] = molecular target: Cytochrome P450 2D6 (Homo sapiens) (UniProt P10635); assay: Cytochrome P450 Family 2 Subfamily D Member 6 (CYP2D6) small molecule antagonists: luciferase reporter qHTS assay (AID 1671196); also: nearly all actives have a fitted effect of over 50% in size; also: potency is read from the fitted curve at half-maximal effect
How it was run: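 Read-out is luminescence from luciferin formed by CYP2D6 turnover of a proluciferin substrate, recorded as relative luminescence units. Reactions ran 1 h at room temperature after NADPH regeneration solution was added.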

[19] = molecular target: Cytochrome P450 2C19 (Homo sapiens) (UniProt P33261); assay: Cytochrome P450 Family 2 Subfamily C Member 19 (CYP2C19) small molecule antagonists: luciferase reporter qHTS assay (AID 1671197); also: nearly all actives have a fitted effect of over 65% in size; also: potency is read from the fitted curve at half-maximal effect
How it was run: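 First, compounds are pinned into enzyme-substrate mix and held 10 min at room temperature. Second, NADPH regeneration solution is added and plates incubate 1 h at 37C. Third, detection reagent is added and luminescence read after 20 min.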

[20] = molecular target: Cytochrome P450 2C9 (Homo sapiens) (UniProt P11712); assay: Cytochrome P450 Family 2 Subfamily C Member 9 (CYP2C9) small molecule antagonists: luciferase reporter qHTS assay (AID 1671198); also: nearly all actives have a fitted effect of over 50% in size; also: potency is read from the fitted curve at half-maximal effect
How it was run: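 Enzyme-substrate mix preincubated with compound 10 min at room temperature; reaction started with NADPH regeneration solution, 1 h 37C. Luminescent luciferin product read after 20 min detection reagent.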

Measured: Potency

Progesterone receptor (Homo sapiens), sequence (P06401 whole entry, looked up): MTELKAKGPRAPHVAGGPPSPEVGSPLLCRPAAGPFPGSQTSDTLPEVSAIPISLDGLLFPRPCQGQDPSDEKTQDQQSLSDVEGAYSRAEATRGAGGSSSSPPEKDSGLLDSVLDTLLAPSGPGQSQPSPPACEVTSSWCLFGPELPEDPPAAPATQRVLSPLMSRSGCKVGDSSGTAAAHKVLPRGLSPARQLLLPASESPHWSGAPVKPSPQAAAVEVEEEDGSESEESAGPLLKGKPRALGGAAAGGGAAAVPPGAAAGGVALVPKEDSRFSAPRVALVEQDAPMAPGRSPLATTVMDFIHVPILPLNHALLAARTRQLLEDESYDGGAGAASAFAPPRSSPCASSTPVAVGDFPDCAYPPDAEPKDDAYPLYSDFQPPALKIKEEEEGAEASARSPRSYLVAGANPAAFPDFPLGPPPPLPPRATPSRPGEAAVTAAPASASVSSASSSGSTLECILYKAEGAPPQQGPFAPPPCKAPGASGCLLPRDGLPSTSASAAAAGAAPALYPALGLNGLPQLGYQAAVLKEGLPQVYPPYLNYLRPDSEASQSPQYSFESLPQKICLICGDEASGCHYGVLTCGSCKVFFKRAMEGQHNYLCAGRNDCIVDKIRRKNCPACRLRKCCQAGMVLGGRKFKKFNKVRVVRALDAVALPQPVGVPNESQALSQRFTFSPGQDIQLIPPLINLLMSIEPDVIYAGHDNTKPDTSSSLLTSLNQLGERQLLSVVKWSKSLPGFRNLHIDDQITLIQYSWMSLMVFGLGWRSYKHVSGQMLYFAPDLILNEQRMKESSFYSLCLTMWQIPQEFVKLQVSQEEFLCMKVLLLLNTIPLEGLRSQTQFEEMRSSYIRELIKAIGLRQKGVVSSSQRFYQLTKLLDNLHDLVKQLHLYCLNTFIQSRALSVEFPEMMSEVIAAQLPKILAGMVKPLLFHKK
Cytochrome P450 2C19 (Homo sapiens), sequence (P33261 whole entry, looked up): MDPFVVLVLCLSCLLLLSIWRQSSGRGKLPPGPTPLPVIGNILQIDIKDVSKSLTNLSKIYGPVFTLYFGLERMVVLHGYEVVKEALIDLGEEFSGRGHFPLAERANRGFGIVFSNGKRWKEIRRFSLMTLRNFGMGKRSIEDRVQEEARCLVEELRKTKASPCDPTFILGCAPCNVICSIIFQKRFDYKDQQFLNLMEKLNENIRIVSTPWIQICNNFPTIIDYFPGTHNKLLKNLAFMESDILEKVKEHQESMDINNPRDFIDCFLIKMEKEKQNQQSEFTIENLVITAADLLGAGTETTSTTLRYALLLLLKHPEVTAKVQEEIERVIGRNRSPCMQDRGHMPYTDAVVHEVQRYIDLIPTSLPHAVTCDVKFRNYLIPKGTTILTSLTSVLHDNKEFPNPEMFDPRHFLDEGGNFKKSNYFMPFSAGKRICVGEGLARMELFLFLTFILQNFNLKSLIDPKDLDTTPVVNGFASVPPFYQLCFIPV
Nuclear receptor subfamily 1 group I member 2 (Homo sapiens), sequence (O75469 whole entry, looked up): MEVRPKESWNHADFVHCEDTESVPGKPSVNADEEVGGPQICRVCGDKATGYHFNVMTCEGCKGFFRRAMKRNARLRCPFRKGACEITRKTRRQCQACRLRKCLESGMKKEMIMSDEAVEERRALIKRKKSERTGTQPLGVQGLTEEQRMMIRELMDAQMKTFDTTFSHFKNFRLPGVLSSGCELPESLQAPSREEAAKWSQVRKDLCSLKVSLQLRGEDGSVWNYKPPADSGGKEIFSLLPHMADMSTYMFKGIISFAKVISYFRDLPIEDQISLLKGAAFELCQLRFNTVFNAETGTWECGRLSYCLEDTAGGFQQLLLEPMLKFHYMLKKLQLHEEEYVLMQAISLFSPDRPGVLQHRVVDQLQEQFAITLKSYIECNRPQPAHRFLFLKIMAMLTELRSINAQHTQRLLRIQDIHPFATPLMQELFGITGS
Thyrotropin-releasing hormone receptor (Homo sapiens), sequence (P34981 whole entry, looked up): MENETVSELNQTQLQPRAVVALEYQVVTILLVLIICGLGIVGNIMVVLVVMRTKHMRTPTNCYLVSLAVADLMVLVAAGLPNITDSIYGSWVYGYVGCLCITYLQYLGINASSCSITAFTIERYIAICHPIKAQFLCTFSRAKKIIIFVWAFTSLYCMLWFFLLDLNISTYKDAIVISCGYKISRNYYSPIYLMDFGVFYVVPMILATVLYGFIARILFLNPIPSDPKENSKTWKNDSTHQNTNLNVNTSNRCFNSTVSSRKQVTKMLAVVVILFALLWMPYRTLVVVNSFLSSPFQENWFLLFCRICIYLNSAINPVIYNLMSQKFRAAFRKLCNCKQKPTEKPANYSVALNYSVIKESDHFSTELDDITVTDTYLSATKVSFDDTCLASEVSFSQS
Cytochrome P450 2C9 (Homo sapiens), sequence (P11712 whole entry, looked up): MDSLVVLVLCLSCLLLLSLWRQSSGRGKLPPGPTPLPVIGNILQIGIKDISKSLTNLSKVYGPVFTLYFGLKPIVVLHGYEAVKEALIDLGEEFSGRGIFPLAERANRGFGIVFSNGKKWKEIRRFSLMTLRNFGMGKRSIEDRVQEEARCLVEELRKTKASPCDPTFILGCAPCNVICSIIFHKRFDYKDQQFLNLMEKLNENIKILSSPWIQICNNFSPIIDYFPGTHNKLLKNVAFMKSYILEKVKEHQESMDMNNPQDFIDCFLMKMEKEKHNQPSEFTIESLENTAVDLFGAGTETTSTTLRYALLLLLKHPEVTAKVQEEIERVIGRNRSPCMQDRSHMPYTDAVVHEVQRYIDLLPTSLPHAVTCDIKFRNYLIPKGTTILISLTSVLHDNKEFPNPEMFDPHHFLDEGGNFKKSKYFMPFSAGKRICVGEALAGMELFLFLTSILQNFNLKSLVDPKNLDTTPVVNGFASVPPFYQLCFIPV
Cytochrome P450 2D6 (Homo sapiens), sequence (P10635 whole entry, looked up): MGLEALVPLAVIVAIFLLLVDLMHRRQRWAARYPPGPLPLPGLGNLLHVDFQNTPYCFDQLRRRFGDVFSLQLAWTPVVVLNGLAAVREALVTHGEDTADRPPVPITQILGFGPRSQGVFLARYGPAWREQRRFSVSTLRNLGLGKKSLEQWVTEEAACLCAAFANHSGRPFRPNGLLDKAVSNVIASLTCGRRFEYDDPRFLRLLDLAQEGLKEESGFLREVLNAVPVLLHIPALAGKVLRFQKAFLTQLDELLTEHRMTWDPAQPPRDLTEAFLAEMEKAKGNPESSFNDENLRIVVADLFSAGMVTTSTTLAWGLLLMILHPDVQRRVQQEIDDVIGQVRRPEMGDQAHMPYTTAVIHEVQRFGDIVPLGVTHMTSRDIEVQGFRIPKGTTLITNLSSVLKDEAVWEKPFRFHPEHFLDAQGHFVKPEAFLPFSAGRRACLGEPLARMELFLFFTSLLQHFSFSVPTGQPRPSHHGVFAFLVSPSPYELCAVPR

O=C(O)CCCCC(=O)O
inactive: all assays above

O=C1CN(/N=C/c2ccc([N+](=O)[O-])o2)C(=O)N1
active: [1] 30.5 µM and 54.5 µM and 18.8 µM | [11] 27.2 µM and 68.6 µM and 26.6 µM | [13] 60.9 µM and 68.6 µM and 33.5 µM | [15] 48.4 µM and 61.1 µM and 29.8 µM
79.4 µM (active) and inactive: [19]
inactive: all other assays above

CC(C)(Oc1ccc(C2CC2(Cl)Cl)cc1)C(=O)O (centres undefined)
active: [20] 30.5 µM and 22.4 µM and 15.5 µM
not listed: [9] | [10]
inactive: all other assays above

CCCC(CCC)C(=O)O
79.6 µM (active) and inactive: [20]
inactive: all other assays above

CCCCC1C(=O)N(c2ccccc2)N(c2ccccc2)C1=O
active: [16] 27.1 µM and 24.3 µM | [19] 5.6 µM and 25.2 µM | [20] 9.96 µM and 31.7 µM and 17.4 µM
not listed: [17]
inactive: all other assays above

CCCCOC(=O)CC(CC(=O)OCCCC)(OC(C)=O)C(=O)OCCCC
active: [16] 6.68 µM and 12.3 µM and 13.7 µM | [17] 25.1 µM | [19] 2.19 µM and 4.04 µM and 3.56 µM | [20] 2.75 µM and 2.86 µM and 2.52 µM
not listed: [6]
inactive: all other assays above

CCOc1ccc(NC(=O)CC(C)O)cc1 (centres undefined)
32.1 µM (active) and inactive: [18]
not listed: [6]
inactive: all other assays above

CC(O)CO (centres undefined)
inactive and 1.56 µM (active): [18]
not listed: [6]
inactive: all other assays above

CCCNC(=O)NS(=O)(=O)c1ccc(Cl)cc1
active: [20] 39.7 µM and 35.6 µM
not listed: [9] | [10] | [17]
inactive: all other assays above

NNC(=O)c1ccncc1
40 µM (active) and inactive: [18]
active: [19] 15.9 µM and 2.97 µM and 17.4 µM | [20] 35.7 µM and 13.3 µM
not listed: [9] | [10] | [17]
inactive: all other assays above

NC(=O)c1ccccc1O
inactive: all assays above

CC(O)C(=O)O (centres undefined)
inactive and 11 µM (active): [18]
inactive and 81.1 µM (active): [19]
inactive: all other assays above

O=C(O)/C=C\C(=O)O
25.2 µM (active) and inactive: [18]
41.3 µM (active) and inactive: [19]
not listed: [16] | [17]
inactive: all other assays above

CCCCCCCCCCCCCCCC(=O)O
80.5 µM (active) and inactive: [19]
not listed: [6]
inactive: all other assays above

Cc1cc(=O)[nH]c(=S)[nH]1
inactive: all assays above

COC(=O)[C@H](Cc1ccccc1)NC(=O)[C@@H](N)CC(=O)O (H-Asp-Phe-OMe)
not listed: [6]
inactive: all other assays above

NC(=O)c1cnccn1
19.7 µM (active) and inactive: [18]
not listed: [17]
inactive: all other assays above

CC(C)[C@@H]1CC[C@@H](C)C[C@H]1O
69.5 µM (active) and inactive: [12]
31 µM (active) and inactive: [16]
not listed: [6]
inactive: all other assays above

NC(N)=O
5.15 µM (active) and inactive: [13]
14.1 µM (active) and inactive: [11]
9.16 µM (active) and inactive: [16]
not listed: [9] | [10]
inactive: all other assays above

CC(O)CN(CCN(CC(C)O)CC(C)O)CC(C)O (centres undefined)
active: [18] 36.2 µM
not listed: [6]
inactive: all other assays above

Cc1cc(=O)n(-c2ccccc2)n1C
not listed: [17] | [20]
inactive: all other assays above

CCC1(c2ccccc2)C(=O)NCNC1=O
not listed: [9] | [10] | [17]
inactive: all other assays above

O=C1NC(=O)c2ccccc21
inactive and 31.4 µM (active): [16]
not listed: [9] | [10] | [17]
inactive: all other assays above

O=C(O)CCCCCCCC(=O)O
not listed: [17] | [20]
inactive: all other assays above

O=c1cc[nH]c(=S)[nH]1
61.5 µM (active) and inactive: [16]
30.8 µM (active) and inactive: [12]
40.2 µM (active) and inactive: [20]
28.5 µM (active) and inactive: [19]
inactive: all other assays above
